Measured values from PubChem BioAssay.
Values joined by “and” are separate entries in the source; they are usually repeats but may differ in a detail not shown here. Equal entries are not always repeated. Active and inactive are the calls of the source.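 The calls were made as follows, unless noted: active = compounds whose cell count with miR-34 switched on is under 0.7 times the count with it off; inactive = the rest.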

What was measured:
[1] = Wnt pathway potentiators raising nuclear beta-catenin – imaging, WNT3A-conditioned medium, mouse C2C12, NPC library, primary screen (AID 1117326; in the data active = nuclear beta-catenin stimulation mostly above about 4.2%, no sharp cut-off; inactive = mostly below about 10%); conditions: stronger effect = higher value
[2] = stimulators of insulin release from INS-1E, primary screen, cell-based, 5 mM glucose, NPC library (AID 1117329;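 active = compound raises insulin release from rat beta cells at 5 mM glucose, no numeric limit stated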); conditions: rat INS-1E insulin secretion, at 10 µM, stronger effect = higher value
[3] = growth inhibition of GSK3B-pretreated HCT116 cells – cell-based, CellTiter-Glo, 0.2 to 20 µM (AID 1117336;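 active = compounds lowering colon cancer cell viability after pretreatment blocking the GSK3B kinase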); conditions: HCT116 viability after GSK3B inhibitor, at 20 µM, stronger effect = higher value
[4] = inhibition of endothelial tube formation, primary screen, imaging, VEGF stimulated, CD31 staining, tube area, NPC library (AID 1117340;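 active = compound that reduces growth-factor-driven endothelial tube area in a mixed cell culture, no cutoff stated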); conditions: VEGF-stimulated ADSC/ECFC co-culture, at 10 µM, stronger effect = higher value
[5] = GLP1 release stimulators, primary, NCI-H716, NPC library (AID 1117341;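 active = compound raises GLP1 secretion from the human gut endocrine cells, with no numeric limit stated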); conditions: NCI-H716 cells, at 10 µM, stronger effect = higher value
[6] = HCT116 colon cancer cell growth inhibition, primary screen, CellTiter-Glo luminescence, NPC library (AID 1117342;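 active = compounds that lower survival of HCT116 colon cancer cells in the luminescence readout, no numeric limit stated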); conditions: at 20 µM (top of the series)
[7] = reduced SW480 viability measured with CellTiter-Glo, NPC library, primary (AID 1117343;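 active = compounds that lower viability of the colon cancer cells in the luminescence readout, with no numeric limit stated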); conditions: CellTiter-Glo luminescence; at 20 µM (top of the series) unless noted
[8] = NPC library primary testing for decreased DLD-1 cell viability via CellTiter-Glo (AID 1117346;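 active = compounds that lower survival of DLD-1 colon cancer cells in the luminescence readout, no cutoff given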); conditions: DLD-1 viability, CellTiter-Glo luminescence; at 20 µM (top of the series)
[9] = EMT-state selective cytotoxicity in co-culture – imaging, PC-3E GFP, TEM4-18 mCherry, primary screen (AID 1345086;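 active = compounds killing one labelled cell type while sparing the other, by normalised counts and ratio limits, not self-fluorescent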;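 as to all read-outs here: cells exposed to compound for 72 h before imaging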;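 as to red/green cell ratio (normalised): normalised mesenchymal count divided by normalised epithelial count so high means epithelial killing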); conditions: PC-3E GFP / TEM4-18 mCherry co-culture, imaging cell counts, at 1 µM; for red/green cell ratio (normalised): actives lie on both sides, counts scaled to control wells, 1 = unselective
[10] = viability loss with induced miR-34 in A549 – imaging, A549 dox-inducible miR-34, nuclei and caspase counts, primary screen (AID 1347080); conditions: A549 miR-34 inducible, Hoechst nuclei count, 48 h
[11] = biological target: NAD(+) hydrolase SARM1 (Homo sapiens) (UniProt Q6SZW1); experiment: blocking NAD cleavage by SARM1 SAM-TIR – cell lysate, NAD-Glo luminescence (AID 1508614;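 active = compound whose remaining NAD level is above about 45 nM, limit read from the data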;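 also: higher remaining NAD means stronger inhibition of SARM1 NADase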); conditions: SAM-TIR HEK293T lysate NADase, at 1 µM, stronger effect = higher value
NAD(+) hydrolase SARM1 (Homo sapiens), sequence (Q6SZW1 whole entry, looked up): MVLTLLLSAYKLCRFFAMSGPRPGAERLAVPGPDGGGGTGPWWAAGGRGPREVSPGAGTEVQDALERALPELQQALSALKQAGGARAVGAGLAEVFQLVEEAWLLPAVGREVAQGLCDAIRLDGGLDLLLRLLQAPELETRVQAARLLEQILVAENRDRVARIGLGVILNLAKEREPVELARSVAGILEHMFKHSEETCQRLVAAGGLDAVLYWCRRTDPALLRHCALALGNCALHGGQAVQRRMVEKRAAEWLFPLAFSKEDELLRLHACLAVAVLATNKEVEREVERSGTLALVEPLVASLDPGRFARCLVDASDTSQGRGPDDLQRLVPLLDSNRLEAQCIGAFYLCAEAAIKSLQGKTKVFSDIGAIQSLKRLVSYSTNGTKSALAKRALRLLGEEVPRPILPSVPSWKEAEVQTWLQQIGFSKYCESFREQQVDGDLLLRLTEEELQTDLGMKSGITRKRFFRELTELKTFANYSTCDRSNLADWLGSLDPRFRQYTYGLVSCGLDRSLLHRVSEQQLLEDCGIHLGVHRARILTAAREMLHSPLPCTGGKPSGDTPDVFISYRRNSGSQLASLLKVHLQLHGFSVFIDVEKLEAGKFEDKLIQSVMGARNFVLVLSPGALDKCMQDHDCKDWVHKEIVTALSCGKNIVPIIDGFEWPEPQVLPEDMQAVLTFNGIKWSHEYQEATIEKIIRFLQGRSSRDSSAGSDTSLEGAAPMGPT

[12] = compounds altering viability of human ES cells (AID 493140; call rule not given here;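 also: cells exposed to compounds for four days before counting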); conditions: human embryonic stem cell survival screen; stronger effect = higher value
[13] = P. berghei load reduction in hepatocytes – cell-based, HepG2, luciferase luminescence, HepG2 viability, primary screen (AID 624349; in the data active = parasite load remaining mostly below about 12%, no sharp cut-off; inactive = mostly above about 10%;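 also: 100% = mean of DMSO negative control wells on the same plate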); conditions: P. berghei liver stage in HepG2, luciferase luminescence, concentration not given here; parasite load remaining: stronger effect = lower value; viability: measured here: HepG2 viability without parasites
[14] = MELAS cybrid and Rieske KO viability enhancers – cell-based, MELAS cybrids, Rieske KO mouse fibroblasts, CellTiter-Glo, primary screen (AID 1508586;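 active = mean z-score across replicates of 1.96 or higher in either the MELAS or the Rieske mutant cell line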;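 also: z relative to plate mean and SD of compound and empty wells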); conditions: low glucose
[15] = measured here: epithelial PC-3E GFP cell survival
[16] = measured here: mesenchymal TEM4-18 mCherry cell survival
[17] = stronger effect = lower value, cell number ratio, induced over uninduced
[18] = measured here: relative caspase fold change +Dox/-Dox
[19] = measured here: total cells with miR-34 induction, stronger effect = lower value
[20] = measured here: total cells without miR-34 induction
[21] = MELAS cybrid survival, CellTiter-Glo 48 h, stronger effect = higher value
[22] = Rieske KO mouse fibroblast survival, CellTiter-Glo 72 h

NS(=O)(=O)c1ccc(C(=O)O)cc1
nuclear beta-catenin stimulation ([1]; at 10 µM): 1.5% (inactive) | nuclear beta-catenin stimulation ([1]; stimulation, at 2 µM): 1.6% | insulin secretion stimulation [2]: -0.4% (inactive) | viability decrease [3]: 15.4% (inactive) | tube area decrease [4]: -32.8% (inactive) | GLP1 secretion stimulation [5]: 2.9% (inactive) | inhibition of viability [6]: -10.4% (inactive) | viability decrease (inhibition) [7]: 21.5% (inactive) | viability decrease (inhibition) [8]: 3.9% (inactive) | red/green cell ratio (normalised) [9]: 0.82 (inactive) | normalised cell number [9, 15]: 1.25 | normalised cell number [9, 16]: 1.03 | fold change [10, 17]: 0.907 (inactive) | fold change [10, 18]: 1.07 | cell count [10, 19]: 8630 | cell count [10, 20]: 9520 | remaining NAD [11]: 10 nM (inactive)

CCCNC(C)(C)COC(=O)c1ccccc1
survival [12]: 15.2 (inactive) | parasite load remaining [13]: 69.3% (inactive) | viability [13]: 69.4% | nuclear beta-catenin stimulation ([1]; at 10 µM): 0.1% (inactive) | nuclear beta-catenin stimulation ([1]; stimulation, at 2 µM): 0.2% | insulin secretion stimulation [2]: 4.2% (inactive) | viability decrease [3]: 0.2% (inactive) | tube area decrease [4]: 6.5% (inactive) | GLP1 secretion stimulation [5]: 4% (inactive) | inhibition of viability [6]: -3.5% (inactive) | viability decrease (inhibition) [7]: 42.3% (inactive) | viability decrease (inhibition) [8]: 25.6% (inactive) | red/green cell ratio (normalised) [9]: 1.13 (inactive) | normalised cell number [9, 15]: 1.15 | normalised cell number [9, 16]: 1.29 | fold change [10, 17]: 0.976 (inactive) | fold change [10, 18]: 0.64 | cell count [10, 19]: 9410 | cell count [10, 20]: 9640 | z-score [14, 21]: -0.122 (inactive) | z-score [14, 22]: -0.0308 | remaining NAD [11]: 10 nM (inactive)

CCCCCCCCCCCCCCCC[N+](C)(C)CCN(Cc1ccc(OC)cc1)c1ncccn1
survival [12]: 0.417 (inactive) | parasite load remaining [13]: 24.3% (inactive) | viability [13]: 77.4% | nuclear beta-catenin stimulation ([1]; at 10 µM): -5.4% (inactive) | nuclear beta-catenin stimulation ([1]; stimulation, at 2 µM): 0% | insulin secretion stimulation [2]: 2.9% (inactive) | viability decrease [3]: 100% (active) | tube area decrease [4]: 110% (active) | GLP1 secretion stimulation [5]: 79.6% (active) | inhibition of viability [6]: 101% (active) | viability decrease (inhibition) [7]: 120% (active) | viability decrease (inhibition) [8]: 103% (active) | red/green cell ratio (normalised) [9]: 0.95 (inactive) | normalised cell number [9, 15]: 1.06 | normalised cell number [9, 16]: 1 | fold change [10, 17]: 0.797 (inactive) | fold change [10, 18]: 1.23 | cell count [10, 19]: 4700 | cell count [10, 20]: 5900 | z-score [14, 21]: -2.42 (inactive) | z-score [14, 22]: 1.31 | remaining NAD [11]: 10 nM (inactive)

S=C=Nc1ccc(N=C=S)cc1
nuclear beta-catenin stimulation ([1]; at 10 µM): 16.4% (inactive) | nuclear beta-catenin stimulation ([1]; stimulation, at 2 µM): -0.1% | insulin secretion stimulation [2]: 3.2% (inactive) | viability decrease [3]: 77.2% (active) | tube area decrease [4]: 100% (active) | GLP1 secretion stimulation [5]: -3.9% (inactive) | inhibition of viability [6]: 57% (active) | viability decrease (inhibition) [7]: 73.5% (active) | viability decrease (inhibition) [8]: 81.3% (active) | red/green cell ratio (normalised) [9]: 0.76 (inactive) | normalised cell number [9, 15]: 1.12 | normalised cell number [9, 16]: 0.86 | fold change [10, 17]: 0.826 (inactive) | fold change [10, 18]: 1.4 | cell count [10, 19]: 7160 | cell count [10, 20]: 8680 | remaining NAD [11]: 10 nM (inactive)

O=S(=O)(O)c1cc(I)c(O)c2ncccc12
nuclear beta-catenin stimulation ([1]; at 10 µM): -0.8% (inactive) | nuclear beta-catenin stimulation ([1]; stimulation, at 2 µM): -0.5% | insulin secretion stimulation [2]: -0.3% (inactive) | viability decrease [3]: 62.2% (active) | tube area decrease [4]: -5.5% (inactive) | GLP1 secretion stimulation [5]: -2.6% (inactive) | inhibition of viability [6]: 41% (inactive) | viability decrease (inhibition) [7]: 77.9% (active) | viability decrease (inhibition) [8]: 53.4% (active) | red/green cell ratio (normalised) [9]: 1 (inactive) | normalised cell number [9, 15]: 1.1 | normalised cell number [9, 16]: 1.11 | fold change [10, 17]: 1.07 (inactive) | fold change [10, 18]: 0.778 | cell count [10, 19]: 5970 | cell count [10, 20]: 5570 | remaining NAD [11]: 10 nM (inactive)

CCCCCCC[N+](CC)(CC)CCCCc1ccc(Cl)cc1
survival [12]: 0.5 (inactive) | parasite load remaining [13]: 34.3% (inactive) and 96.8% (inactive) | viability [13]: 48.5% and 90.6% | nuclear beta-catenin stimulation ([1]; at 10 µM): 1.5% (inactive) | nuclear beta-catenin stimulation ([1]; stimulation, at 2 µM): 0.5% | insulin secretion stimulation [2]: 1% (inactive) | viability decrease [3]: 95.1% (active) | tube area decrease [4]: 83.4% (active) | GLP1 secretion stimulation [5]: 7.2% (inactive) | inhibition of viability [6]: 79.1% (active) | viability decrease (inhibition) [7]: 60.9% (active) | viability decrease (inhibition) [8]: 75.4% (active) | red/green cell ratio (normalised) [9]: 0.92 (inactive) | normalised cell number [9, 15]: 0.97 | normalised cell number [9, 16]: 0.89 | fold change [10, 17]: 0.718 (inactive) | fold change [10, 18]: 1.54 | cell count [10, 19]: 6720 | cell count [10, 20]: 9350 | z-score [14, 21]: -3 (inactive) | z-score [14, 22]: -0.71

NC(=O)NS(=O)(=O)c1ccc(N)cc1
nuclear beta-catenin stimulation ([1]; at 10 µM): -1.6% (inactive) | nuclear beta-catenin stimulation ([1]; stimulation, at 2 µM): 0.3% | insulin secretion stimulation [2]: 5.8% (inactive) | viability decrease [3]: -1.6% (inactive) | tube area decrease [4]: -10.6% (inactive) | GLP1 secretion stimulation [5]: -4.5% (inactive) | inhibition of viability [6]: 6.1% (inactive) | viability decrease (inhibition) [7]: 75.8% (active) | viability decrease (inhibition) [8]: -12.6% (inactive) | red/green cell ratio (normalised) [9]: 0.74 (inactive) | normalised cell number [9, 15]: 1.37 | normalised cell number [9, 16]: 1.02 | fold change [10, 17]: 0.96 (inactive) | fold change [10, 18]: 0.945 | cell count [10, 19]: 8990 | cell count [10, 20]: 9360 | remaining NAD [11]: 10 nM (inactive)

CN(C/C=C/c1ccccc1)Cc1cccc2ccccc12
survival [12]: 21.7 (inactive) | parasite load remaining [13]: 71.6% (inactive) | viability [13]: 71.3% | nuclear beta-catenin stimulation ([1]; at 10 µM): 2.1% (inactive) | nuclear beta-catenin stimulation ([1]; stimulation, at 2 µM): 1.8% | insulin secretion stimulation [2]: 14.3% (inactive) | viability decrease [3]: 86.7% (active) | tube area decrease [4]: -3.5% (inactive) | GLP1 secretion stimulation [5]: 0.7% (inactive) | inhibition of viability [6]: 85.3% (active) | viability decrease (inhibition) [7]: 95.4% (active) | viability decrease (inhibition) [8]: 74.5% (active) | red/green cell ratio (normalised) [9]: 1.01 (inactive) | normalised cell number [9, 15]: 1.19 | normalised cell number [9, 16]: 1.2 | fold change [10, 17]: 0.954 (inactive) | fold change [10, 18]: 0.94 | cell count [10, 19]: 8810 | cell count [10, 20]: 9230 | z-score [14, 21]: -0.0397 (inactive) | z-score [14, 22]: -0.28 | remaining NAD [11]: 10 nM (inactive)

CC(=O)N[C@@H](CC(C)C)C(=O)O
survival [12]: 3.17 (inactive) | parasite load remaining [13]: 73.5% (inactive) and 218% (inactive) | viability [13]: 98.8% and 70.6% | nuclear beta-catenin stimulation ([1]; at 10 µM): 0% (inactive) | nuclear beta-catenin stimulation ([1]; stimulation, at 2 µM): 1.3% | insulin secretion stimulation [2]: -1% (inactive) | viability decrease [3]: -27.2% (inactive) | tube area decrease [4]: -4.7% (inactive) | GLP1 secretion stimulation [5]: -1.9% (inactive) | inhibition of viability [6]: -7.5% (inactive) | viability decrease (inhibition) [7]: 28% (inactive) | viability decrease (inhibition) [8]: -12.9% (inactive) | red/green cell ratio (normalised) [9]: 0.81 (inactive) | normalised cell number [9, 15]: 1.12 | normalised cell number [9, 16]: 0.91 | fold change [10, 17]: 0.893 (inactive) | fold change [10, 18]: 1.09 | cell count [10, 19]: 9170 | cell count [10, 20]: 10300 | z-score [14, 21]: 0.637 (inactive) | z-score [14, 22]: -0.175
